PubChem BioAssay (NCI)
This is part of a sample that, as a whole, favours compounds with a hit. Of some 79,000 tested, about 15% had one in any assay. Values without a mark were called inactive. Active and inactive are the calls of the source. No stated cut-off is given here; in the data, active means growth inhibition above about 70%; inactive means the rest.

Assays:
[1] = NCI Yeast Anticancer Drug Screen. Data for the rad50 strain (AID 155);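 further: 0% = growth of vehicle-only cultures of the same strain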; conditions: S. cerevisiae rad50 strain growth inhibition, active compounds read high
Procedure, shortened: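 Inhibition values express reduced yeast growth in compound-treated cultures relative to vehicle-treated controls.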

[2] = NCI Yeast Anticancer Drug Screen. Data for the mec2-1 strain (AID 157); conditions: S. cerevisiae mec2-1 strain, active compounds read high
Procedure, shortened: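 Each compound was tested on mec2-1 yeast, a strain altered in DNA damage repair or cell cycle control. Growth inhibition is reported relative to vehicle.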

[3] = NCI Yeast Anticancer Drug Screen. Data for the sgs1 mgt1 strain (AID 161);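 further: 0% = growth of cultures given vehicle only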; conditions: S. cerevisiae sgs1 mgt1 strain, active compounds read high
Procedure, shortened: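 Read-out: growth inhibition vs vehicle controls. Cells: mutant yeast strain deficient in DNA damage repair.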

[4] = NCI Yeast Anticancer Drug Screen. Data for the cln2 rad14 strain (AID 165);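 further: 0% = growth equal to vehicle treated cultures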; conditions: S. cerevisiae cln2 rad14 strain, active compounds read high
Procedure, shortened: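 Test compounds were added to cln2 rad14 yeast cultures; inhibition of growth was then determined by comparison with vehicle treatment.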

[5] = NCI Yeast Anticancer Drug Screen. Data for the bub3 strain (AID 167); conditions: S. cerevisiae bub3 mutant strain, active compounds read high
Procedure, shortened: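 Steps: expose the mutant yeast strain to compound; grow alongside vehicle-treated cultures; measure growth; express inhibition against the vehicle cultures.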

[6] = NCI Yeast Anticancer Drug Screen. Data for the mlh1 rad18 strain (AID 175); conditions: S. cerevisiae mlh1 rad18 strain growth inhibition, active compounds read high
Procedure, shortened: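 Inhibition values reflect reduced growth of mutant yeast versus vehicle-treated controls following compound exposure; the mutations affect DNA damage repair.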

[7] = at 5.0 µM (retest, dose inferred, filed as 0.5)
[8] = at 50.0 µM (retest, dose inferred, filed as 5.0)

| SMILES | growth inhibition [1, 7] | growth inhibition [1, 8] | growth inhibition ([1]; at 50.0 µM) | growth inhibition [2, 7] | growth inhibition [2, 8] | growth inhibition ([2]; at 50.0 µM) | growth inhibition [3, 7] | growth inhibition [3, 8] | growth inhibition ([3]; at 50.0 µM) | growth inhibition [4, 7] | growth inhibition [4, 8] | growth inhibition ([4]; at 50.0 µM) | growth inhibition [5, 7] | growth inhibition [5, 8] | growth inhibition ([5]; at 50.0 µM) | growth inhibition [6, 7] | growth inhibition [6, 8] | growth inhibition ([6]; at 50.0 µM) |
| --- | --- | --- | --- | --- | --- | --- | --- | --- | --- | --- | --- | --- | --- | --- | --- | --- | --- | --- |
| Nc1nc(-c2ccccc2)c(N=Nc2c(Cl)cccc2Cl)s1 | -2% | 94% (active) | 96.5% (active) | 21% | 95% (active) | 90.3% (active) | 9% | 94% (active) | 55.4% | 17% | 95% (active) | 87.7% (active) | 13% | 94% (active) | 91% (active) | 17% | 94% (active) | 96.8% (active) |
| CC[O-].CC[O-].[O-]c1ccccc1C=Nc1ccccc1.[O-]c1ccccc1C=Nc1ccccc1.[Ti+4] | 23% | 23% | 50.5% | 22% | 22% | 14.8% | 12% | 12% | 19.8% | 13% | 13% | 29.9% | 12% | 12% | 19.9% | 23% | 23% | 19.9% |
| FC(F)(F)c1[nH]nc(-c2cccs2)c1N=NN1CCOCC1 | 98% (active) | 98% (active) | 98% (active) | 100% (active) | 99% (active) | 99.2% (active) | 100% (active) | 99% (active) | 97.2% (active) | 99% (active) | 99% (active) | 98.6% (active) | 100% (active) | 99% (active) | 98.6% (active) | 100% (active) | 99% (active) | 98% (active) |
| CCc1nc(N)nc(N)c1-c1ccc(NCCc2ccccc2)c([N+](=O)[O-])c1 | 13% | 16% | 25.9% | 9% | 8% | -2.75% | 17% | 19% | 5.15% | 7% | 6% | 9.75% | 13% | 15% | 14.4% | 7% | 19% | 24.9% |
| O=C(Oc1cccc2cccnc12)c1cccnc1 | 93% (active) | 98% (active) | 93.5% (active) | 58% | 99% (active) | 99.2% (active) | 89% (active) | 99% (active) | 98% (active) | 43% | 94% (active) | 92.2% (active) | 97% (active) | 98% (active) | 97.8% (active) | 82% (active) | 98% (active) | 97.5% (active) |
| O=C(c1ccccc1)c1c(CO[N+](=O)[O-])n([O-])c2ccccc2[n+]1=O | 20% | 97% (active) | 98.5% (active) | 14% | 99% (active) | 99% (active) | 10% | 98% (active) | 98.3% (active) | 10% | 96% (active) | 99.2% (active) | -5% | 98% (active) | 97.7% (active) | 48% | 99% (active) | 98.8% (active) |
| O=C(CC(c1ccccc1)c1ccccc1)NCCCCN1CCCCCCC1 | 27% | 89% (active) | 12% | 19% | 96% (active) | -9% | 25% | 94% (active) | 22.9% | 2% | 90% (active) | 89.7% (active) | 5% | 93% (active) | 26.4% | 16% | 93% (active) | 19.4% |
| COC1(OC)C(C#N)(C#N)C2(C(=O)Nc3ccccc32)C1(OC)OC (stereo not given) | 11% | -4% | 15.4% | -12% | -16% | 12.2% | -2% | -25% | 97% (active) | -4% | -7% | 28% | -14% | 38% | -7.6% | 10% | -22% | 90% (active) |
| C=CCc1cccc(/C=N\N=C(/N)NO)c1O | -1% | 26% | 43.5% | 2% | 35% | 84.5% (active) | 3% | 59% | 41.1% | -6% | 26% | 48.6% | -4% | 8% | 70% (active) | -2% | 42% | 83.2% (active) |
| CC1(c2ccc(Cl)cc2)OC(=O)C(=Cc2ccc([N+](=O)[O-])s2)C(=O)O1 (stereo not given) | 26% | 99% (active) | 51.5% | 15% | 99% (active) | 40.4% | 49% | 99% (active) | 88.9% (active) | 44% | 99% (active) | 52.4% | 45% | 99% (active) | 84.7% (active) | 18% | 82% (active) | 92.9% (active) |
